Measurements reported in the supplement of paper PMC11732987, “Enantioselective OTUD7B fragment discovery through chemoproteomics screening and high-throughput optimisation” (Communications Chemistry, 2025).
Unmarked numbers belong to inactive results.

Legend:
Assay in all cases: log2 ratio of Biotin-Ahx-Ub-VS probe labelling (fragment/DMSO); higher = less target engagement (more negative = stronger competition), active = hit call of the paper (q ≤ 0.05, log2 ratio ≤ -1)
Settings in all cases: compound concentration: 200 uM; treatment time: 3 h
OTUD6B = molecular target: T1, OTUD6B (UniProt Q8N6M0)
T1 sequence (whole entry): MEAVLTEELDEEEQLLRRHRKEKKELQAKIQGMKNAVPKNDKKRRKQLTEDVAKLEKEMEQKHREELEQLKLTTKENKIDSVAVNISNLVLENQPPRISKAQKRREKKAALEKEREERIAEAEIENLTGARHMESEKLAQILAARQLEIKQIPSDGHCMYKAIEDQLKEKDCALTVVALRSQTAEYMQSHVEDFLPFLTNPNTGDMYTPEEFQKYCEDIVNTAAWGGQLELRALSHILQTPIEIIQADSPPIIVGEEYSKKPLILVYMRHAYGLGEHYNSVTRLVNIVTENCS
Outline: (§1)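 HEK293T lysate (495 µg per sample, in Tris/CHAPS/IGEPAL buffer with protease inhibitors) was treated in triplicate with fragment at 200 µM or with DMSO for 3 h. It was then treated with Biotin-Ahx-Ub-VS (0.5 µM final) for 1 h. Labelled DUBs were NeutrAvidin-enriched, digested with LysC and trypsin, and run by diaPASEF LC-MS/MS. Spectronaut label-free quantities were global-median-normalised. Values are average log2 ratios fragment/DMSO by unpaired t-test, using proteins with ≥2 unique peptides.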

OTUD7B = molecular target: T2, OTUD7B (UniProt Q6GQQ9)
T2 sequence (whole entry): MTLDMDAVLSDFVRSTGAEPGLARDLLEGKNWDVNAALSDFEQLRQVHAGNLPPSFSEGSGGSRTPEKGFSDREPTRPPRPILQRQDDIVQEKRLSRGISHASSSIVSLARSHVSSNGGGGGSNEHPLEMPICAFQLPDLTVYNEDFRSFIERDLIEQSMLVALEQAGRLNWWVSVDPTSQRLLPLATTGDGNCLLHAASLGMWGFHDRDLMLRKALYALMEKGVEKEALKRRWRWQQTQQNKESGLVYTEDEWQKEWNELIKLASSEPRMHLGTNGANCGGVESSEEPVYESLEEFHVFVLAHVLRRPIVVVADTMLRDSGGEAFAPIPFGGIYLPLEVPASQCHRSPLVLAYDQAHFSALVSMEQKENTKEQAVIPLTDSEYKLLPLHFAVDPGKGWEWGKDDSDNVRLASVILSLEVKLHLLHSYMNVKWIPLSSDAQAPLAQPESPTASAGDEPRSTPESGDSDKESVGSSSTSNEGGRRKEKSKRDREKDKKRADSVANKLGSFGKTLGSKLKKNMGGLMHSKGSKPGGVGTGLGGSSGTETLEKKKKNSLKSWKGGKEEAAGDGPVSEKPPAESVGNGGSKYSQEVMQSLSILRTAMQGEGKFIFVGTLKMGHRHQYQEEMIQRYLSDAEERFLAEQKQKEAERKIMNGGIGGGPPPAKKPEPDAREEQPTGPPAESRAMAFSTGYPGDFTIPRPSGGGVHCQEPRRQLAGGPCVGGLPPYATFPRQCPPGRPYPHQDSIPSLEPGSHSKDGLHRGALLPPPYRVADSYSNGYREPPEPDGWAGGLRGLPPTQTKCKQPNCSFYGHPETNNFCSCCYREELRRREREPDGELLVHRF
Outline: as §1

PRPF8 = PRPF8 (UniProt Q6P2Q9)
Outline: as §1

PSMD7 = molecular target: T3, PSMD7 (UniProt P51665)
T3 sequence (whole entry): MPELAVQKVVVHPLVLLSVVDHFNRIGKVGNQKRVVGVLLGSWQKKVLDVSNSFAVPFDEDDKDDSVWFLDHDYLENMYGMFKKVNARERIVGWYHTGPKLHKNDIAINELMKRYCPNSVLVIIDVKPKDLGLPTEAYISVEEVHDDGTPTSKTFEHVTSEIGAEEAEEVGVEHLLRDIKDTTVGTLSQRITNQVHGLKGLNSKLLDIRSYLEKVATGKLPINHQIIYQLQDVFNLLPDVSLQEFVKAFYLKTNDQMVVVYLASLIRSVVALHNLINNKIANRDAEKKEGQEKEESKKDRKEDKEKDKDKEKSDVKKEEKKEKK
Outline: as §1

UCHL1 = UCHL1 (UniProt P09936)
UCHL1, sequence (P09936 whole entry, looked up): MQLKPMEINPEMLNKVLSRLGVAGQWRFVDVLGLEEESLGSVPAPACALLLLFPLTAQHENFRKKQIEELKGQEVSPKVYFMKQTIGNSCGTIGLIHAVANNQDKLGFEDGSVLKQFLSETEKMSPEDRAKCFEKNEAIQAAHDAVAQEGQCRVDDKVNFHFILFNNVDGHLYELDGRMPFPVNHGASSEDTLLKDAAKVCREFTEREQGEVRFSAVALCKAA
Outline: as §1

UCHL3 = molecular target: T4, UCHL3 (UniProt P15374)
T4 sequence (whole entry): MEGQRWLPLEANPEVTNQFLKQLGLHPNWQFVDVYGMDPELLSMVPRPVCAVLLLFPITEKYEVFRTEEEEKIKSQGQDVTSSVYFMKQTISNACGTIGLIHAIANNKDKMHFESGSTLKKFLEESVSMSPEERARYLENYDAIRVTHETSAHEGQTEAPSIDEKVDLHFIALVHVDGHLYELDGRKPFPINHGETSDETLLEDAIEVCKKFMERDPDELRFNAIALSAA
Outline: as §1

UCHL5 = molecular target: T5, UCHL5 (UniProt Q9Y5K5)
T5 sequence (whole entry): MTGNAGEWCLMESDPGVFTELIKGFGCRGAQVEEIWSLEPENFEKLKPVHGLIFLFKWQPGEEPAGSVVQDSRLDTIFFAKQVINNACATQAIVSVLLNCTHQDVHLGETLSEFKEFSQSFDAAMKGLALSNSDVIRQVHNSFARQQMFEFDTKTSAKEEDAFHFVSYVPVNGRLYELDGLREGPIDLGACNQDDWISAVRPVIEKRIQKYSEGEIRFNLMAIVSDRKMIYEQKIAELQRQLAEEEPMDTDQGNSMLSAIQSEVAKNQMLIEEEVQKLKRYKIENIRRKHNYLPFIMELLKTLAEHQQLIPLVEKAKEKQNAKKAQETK
Outline: as §1

USP10 = USP10 (UniProt Q14694)
USP10, sequence (Q14694 whole entry): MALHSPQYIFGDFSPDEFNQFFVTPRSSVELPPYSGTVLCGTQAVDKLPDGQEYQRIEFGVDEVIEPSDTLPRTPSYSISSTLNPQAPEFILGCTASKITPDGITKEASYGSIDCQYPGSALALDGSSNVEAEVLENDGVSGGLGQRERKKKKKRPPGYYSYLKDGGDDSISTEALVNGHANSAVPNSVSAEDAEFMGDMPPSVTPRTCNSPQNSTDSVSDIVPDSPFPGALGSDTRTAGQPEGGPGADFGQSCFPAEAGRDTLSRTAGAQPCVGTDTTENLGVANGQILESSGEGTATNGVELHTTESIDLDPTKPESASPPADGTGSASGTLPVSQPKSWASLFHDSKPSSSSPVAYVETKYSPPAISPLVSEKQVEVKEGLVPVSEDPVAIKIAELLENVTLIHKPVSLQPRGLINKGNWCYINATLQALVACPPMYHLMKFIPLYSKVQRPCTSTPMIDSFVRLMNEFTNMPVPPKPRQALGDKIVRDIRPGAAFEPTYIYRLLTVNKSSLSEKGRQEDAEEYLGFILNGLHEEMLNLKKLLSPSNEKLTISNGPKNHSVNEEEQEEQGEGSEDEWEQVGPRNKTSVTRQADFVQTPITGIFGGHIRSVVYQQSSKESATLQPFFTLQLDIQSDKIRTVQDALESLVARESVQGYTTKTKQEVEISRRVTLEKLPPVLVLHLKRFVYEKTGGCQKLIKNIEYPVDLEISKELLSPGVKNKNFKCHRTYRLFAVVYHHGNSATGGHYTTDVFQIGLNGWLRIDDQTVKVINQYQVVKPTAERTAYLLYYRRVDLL
Outline: as §1

USP15 = molecular target: T6, USP15 (UniProt Q9Y4E8)
T6 sequence (whole entry): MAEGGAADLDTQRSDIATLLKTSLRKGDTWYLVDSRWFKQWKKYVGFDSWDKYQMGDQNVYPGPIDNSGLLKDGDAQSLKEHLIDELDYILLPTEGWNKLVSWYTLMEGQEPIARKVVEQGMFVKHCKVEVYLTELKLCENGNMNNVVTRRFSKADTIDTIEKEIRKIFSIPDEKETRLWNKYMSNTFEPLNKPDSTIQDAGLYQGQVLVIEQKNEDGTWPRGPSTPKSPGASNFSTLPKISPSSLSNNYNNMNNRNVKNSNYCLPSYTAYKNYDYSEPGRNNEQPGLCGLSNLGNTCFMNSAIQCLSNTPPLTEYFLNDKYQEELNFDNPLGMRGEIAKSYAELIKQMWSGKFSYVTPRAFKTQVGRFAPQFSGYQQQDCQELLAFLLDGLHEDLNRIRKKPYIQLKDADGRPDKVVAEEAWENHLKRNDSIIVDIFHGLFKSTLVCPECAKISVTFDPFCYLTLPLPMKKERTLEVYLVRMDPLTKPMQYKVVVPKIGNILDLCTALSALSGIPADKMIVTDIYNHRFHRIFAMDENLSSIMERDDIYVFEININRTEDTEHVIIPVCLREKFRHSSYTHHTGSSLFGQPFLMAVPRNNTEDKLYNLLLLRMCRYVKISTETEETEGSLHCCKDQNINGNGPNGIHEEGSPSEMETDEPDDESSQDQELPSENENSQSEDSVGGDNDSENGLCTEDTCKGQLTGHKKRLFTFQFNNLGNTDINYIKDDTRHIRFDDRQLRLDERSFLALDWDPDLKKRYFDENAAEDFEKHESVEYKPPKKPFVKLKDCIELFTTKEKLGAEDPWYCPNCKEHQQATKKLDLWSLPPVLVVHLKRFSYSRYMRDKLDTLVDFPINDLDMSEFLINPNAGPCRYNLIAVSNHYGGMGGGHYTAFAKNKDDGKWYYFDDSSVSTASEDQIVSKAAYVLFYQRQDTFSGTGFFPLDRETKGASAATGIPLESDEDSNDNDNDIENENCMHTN
Outline: as §1

USP16 = USP16 (UniProt Q9Y5T5)
USP16, sequence (Q9Y5T5 whole entry, looked up): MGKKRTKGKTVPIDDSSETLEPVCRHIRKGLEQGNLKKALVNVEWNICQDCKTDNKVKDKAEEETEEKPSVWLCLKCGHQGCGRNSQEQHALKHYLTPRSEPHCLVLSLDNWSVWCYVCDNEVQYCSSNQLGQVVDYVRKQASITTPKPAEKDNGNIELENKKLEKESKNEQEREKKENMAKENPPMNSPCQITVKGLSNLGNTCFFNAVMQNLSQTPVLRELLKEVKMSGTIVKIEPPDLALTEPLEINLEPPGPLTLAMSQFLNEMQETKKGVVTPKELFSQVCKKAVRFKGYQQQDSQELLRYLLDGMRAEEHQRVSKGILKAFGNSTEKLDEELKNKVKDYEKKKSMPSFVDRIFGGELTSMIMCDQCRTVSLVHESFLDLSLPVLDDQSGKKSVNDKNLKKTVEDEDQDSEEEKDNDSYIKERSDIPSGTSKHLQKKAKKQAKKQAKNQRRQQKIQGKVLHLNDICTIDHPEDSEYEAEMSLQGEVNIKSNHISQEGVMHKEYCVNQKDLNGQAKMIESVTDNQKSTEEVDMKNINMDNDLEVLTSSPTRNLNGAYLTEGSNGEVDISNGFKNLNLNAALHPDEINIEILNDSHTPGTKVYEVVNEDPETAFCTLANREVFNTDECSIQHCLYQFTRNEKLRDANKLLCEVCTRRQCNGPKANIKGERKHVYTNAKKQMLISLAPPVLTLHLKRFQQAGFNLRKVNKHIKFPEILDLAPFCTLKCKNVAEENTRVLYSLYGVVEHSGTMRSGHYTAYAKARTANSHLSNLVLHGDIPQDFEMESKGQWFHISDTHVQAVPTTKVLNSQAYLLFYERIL
Outline: as §1

## Cc1ccc2nnc(CNC(=O)CCl)n2c1
OTUD6B
  log2 ratio of Biotin-Ahx-Ub-VS probe labelling: 0.146
OTUD7B
  log2 ratio of Biotin-Ahx-Ub-VS probe labelling: -0.395
PRPF8
  log2 ratio of Biotin-Ahx-Ub-VS probe labelling: 0.153
PSMD7
  log2 ratio of Biotin-Ahx-Ub-VS probe labelling: 0.238
UCHL1
  log2 ratio of Biotin-Ahx-Ub-VS probe labelling: -1 (active)
UCHL3
  log2 ratio of Biotin-Ahx-Ub-VS probe labelling: 0.34
UCHL5
  log2 ratio of Biotin-Ahx-Ub-VS probe labelling: -0.0479
USP10
  log2 ratio of Biotin-Ahx-Ub-VS probe labelling: -0.0942
USP15
  log2 ratio of Biotin-Ahx-Ub-VS probe labelling: -0.0934
USP16
  log2 ratio of Biotin-Ahx-Ub-VS probe labelling: -0.0611
